What all share (assay): DAPPL (digital affinity profiling via proximity ligation, sequencing); 10 mM Tris-HCl pH 7.5, 50 mM NaCl, 1 mM DTT, 4% glycerol, room temperature, 30 min; GST-TFs on glutathione beads, 16-mer random dsDNA library, 0.1% formaldehyde crosslink after washing; high values mean tight binding
What all share (conditions): protein: recombinant; tags: N-terminal GST; dsDNA, one strand shown

The target in one assay is T1, FLI1 (Homo sapiens, UniProt Q01543 1-452).
T1 sequence: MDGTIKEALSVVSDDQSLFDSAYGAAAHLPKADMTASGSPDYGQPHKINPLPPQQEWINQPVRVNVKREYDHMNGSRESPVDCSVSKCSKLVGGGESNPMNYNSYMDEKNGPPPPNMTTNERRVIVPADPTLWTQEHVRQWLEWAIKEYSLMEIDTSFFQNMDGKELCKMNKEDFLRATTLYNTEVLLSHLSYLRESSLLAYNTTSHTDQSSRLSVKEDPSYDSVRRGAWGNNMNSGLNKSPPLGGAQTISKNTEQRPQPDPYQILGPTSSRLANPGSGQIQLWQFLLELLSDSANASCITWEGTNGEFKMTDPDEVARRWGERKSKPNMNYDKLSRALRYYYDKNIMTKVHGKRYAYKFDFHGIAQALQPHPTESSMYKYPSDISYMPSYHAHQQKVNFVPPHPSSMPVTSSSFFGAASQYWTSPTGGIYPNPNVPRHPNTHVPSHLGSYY
A digest of the protocol:
(§1)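 Pools of DNA-barcoded human transcription factors, expressed in yeast as GST fusions on glutathione beads and combined with a tag-only sample, were incubated with 200 nmole of a 16-mer random double-stranded DNA library. Incubation took 30 min at room temperature in Tris/NaCl/DTT/glycerol buffer and was followed by washing, 0.1% formaldehyde crosslinking, proximity ligation (BsaI/T4 ligase, 1 h, 37 °C), PCR amplification and sequencing on an Illumina NextSeq500. Binding signal is the ratio of a hexamer's read frequency for a factor to its frequency for the tag-only sample.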

A further assay deals with T2, ELK1 (Homo sapiens, UniProt P19419 1-428).
T2 sequence: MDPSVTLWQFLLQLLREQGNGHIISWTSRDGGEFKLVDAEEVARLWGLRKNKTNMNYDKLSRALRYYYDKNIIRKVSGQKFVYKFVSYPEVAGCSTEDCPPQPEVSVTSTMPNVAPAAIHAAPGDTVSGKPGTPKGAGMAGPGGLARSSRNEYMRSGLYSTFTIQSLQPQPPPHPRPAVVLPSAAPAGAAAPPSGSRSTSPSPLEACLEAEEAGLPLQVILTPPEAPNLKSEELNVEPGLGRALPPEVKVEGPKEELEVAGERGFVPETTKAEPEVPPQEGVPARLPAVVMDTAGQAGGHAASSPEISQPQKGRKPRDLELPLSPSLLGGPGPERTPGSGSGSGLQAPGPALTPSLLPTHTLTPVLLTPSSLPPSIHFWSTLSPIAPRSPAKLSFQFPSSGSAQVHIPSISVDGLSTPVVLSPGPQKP
The method in brief: as §1

The target in the next assay is T3, GABPA (Homo sapiens, UniProt Q06546 1-454).
T3 sequence: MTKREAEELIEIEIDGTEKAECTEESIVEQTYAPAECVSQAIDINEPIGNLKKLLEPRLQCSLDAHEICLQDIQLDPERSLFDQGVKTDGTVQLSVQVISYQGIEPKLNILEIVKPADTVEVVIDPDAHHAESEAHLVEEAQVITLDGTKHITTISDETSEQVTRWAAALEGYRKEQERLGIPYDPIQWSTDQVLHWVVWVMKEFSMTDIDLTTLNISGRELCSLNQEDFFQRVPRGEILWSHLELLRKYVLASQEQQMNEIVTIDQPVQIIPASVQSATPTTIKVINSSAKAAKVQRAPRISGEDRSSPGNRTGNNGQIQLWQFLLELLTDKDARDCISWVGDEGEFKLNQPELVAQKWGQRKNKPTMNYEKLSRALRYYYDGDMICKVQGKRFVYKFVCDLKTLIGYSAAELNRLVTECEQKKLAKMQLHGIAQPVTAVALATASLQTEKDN
The method in brief: as §1

The target of a further assay is T4, ERG (Homo sapiens, UniProt P11308 1-479).
T4 sequence: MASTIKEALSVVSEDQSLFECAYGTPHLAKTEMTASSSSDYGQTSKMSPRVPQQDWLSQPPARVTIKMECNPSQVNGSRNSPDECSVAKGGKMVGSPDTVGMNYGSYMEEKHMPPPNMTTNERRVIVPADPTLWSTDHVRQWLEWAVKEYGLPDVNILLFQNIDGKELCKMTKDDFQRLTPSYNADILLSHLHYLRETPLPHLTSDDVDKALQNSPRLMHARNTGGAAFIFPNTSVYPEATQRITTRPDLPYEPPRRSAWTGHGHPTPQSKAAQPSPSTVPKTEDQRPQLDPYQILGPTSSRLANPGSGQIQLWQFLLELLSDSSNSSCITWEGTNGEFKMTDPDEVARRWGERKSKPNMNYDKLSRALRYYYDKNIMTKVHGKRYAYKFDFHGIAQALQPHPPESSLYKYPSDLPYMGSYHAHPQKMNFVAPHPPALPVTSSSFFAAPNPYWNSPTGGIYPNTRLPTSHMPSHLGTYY
The method in brief: as §1

Another assay concerns the target T5, EHF (Homo sapiens, UniProt Q9NZC4 1-300).
T5 sequence: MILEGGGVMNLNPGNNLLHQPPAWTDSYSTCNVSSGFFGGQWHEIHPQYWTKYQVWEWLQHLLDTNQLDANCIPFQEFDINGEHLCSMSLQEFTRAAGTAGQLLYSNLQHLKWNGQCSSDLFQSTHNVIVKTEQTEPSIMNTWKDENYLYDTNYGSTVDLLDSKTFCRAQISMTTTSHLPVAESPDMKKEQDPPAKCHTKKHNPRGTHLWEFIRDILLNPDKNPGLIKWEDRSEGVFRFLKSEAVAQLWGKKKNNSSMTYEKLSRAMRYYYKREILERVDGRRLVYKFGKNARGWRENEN
The method in brief: as §1

For the next assay, the target named is SPI1 (Homo sapiens, UniProt P17947 1-270). A digest of the protocol: as §1
The target of another assay is SPIB (Homo sapiens, UniProt Q01892 1-262). The method in brief: as §1
Sequence of SPIB (Q01892 whole entry): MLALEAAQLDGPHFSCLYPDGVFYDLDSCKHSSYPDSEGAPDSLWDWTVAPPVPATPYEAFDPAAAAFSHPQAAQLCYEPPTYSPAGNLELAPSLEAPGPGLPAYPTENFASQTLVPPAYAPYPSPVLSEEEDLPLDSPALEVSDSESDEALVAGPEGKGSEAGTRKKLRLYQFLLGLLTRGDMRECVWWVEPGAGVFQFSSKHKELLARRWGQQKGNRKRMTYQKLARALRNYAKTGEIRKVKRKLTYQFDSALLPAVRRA
The next assay concerns the target ETV5 (Homo sapiens, UniProt P41161 1-510). The method in brief: as §1
Another assay addresses T6, SPIC (Homo sapiens, UniProt Q8N5J4 1-248).
T6 sequence: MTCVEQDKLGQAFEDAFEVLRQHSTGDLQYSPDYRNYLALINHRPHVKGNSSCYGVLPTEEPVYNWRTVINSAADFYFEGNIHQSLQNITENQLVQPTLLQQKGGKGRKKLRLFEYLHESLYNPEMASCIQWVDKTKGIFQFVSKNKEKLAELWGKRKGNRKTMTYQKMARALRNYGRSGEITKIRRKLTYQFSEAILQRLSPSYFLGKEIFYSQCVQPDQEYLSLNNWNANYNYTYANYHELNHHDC
A digest of the protocol: as §1

In a further assay the target is ELF4 (Homo sapiens, UniProt Q99607 1-663). A digest of the protocol:
as §1

For the next assay, the target named is ETV1 (Homo sapiens, UniProt P50549 1-477). A digest of the protocol: as §1
Sequence of ETV1 (P50549 whole entry): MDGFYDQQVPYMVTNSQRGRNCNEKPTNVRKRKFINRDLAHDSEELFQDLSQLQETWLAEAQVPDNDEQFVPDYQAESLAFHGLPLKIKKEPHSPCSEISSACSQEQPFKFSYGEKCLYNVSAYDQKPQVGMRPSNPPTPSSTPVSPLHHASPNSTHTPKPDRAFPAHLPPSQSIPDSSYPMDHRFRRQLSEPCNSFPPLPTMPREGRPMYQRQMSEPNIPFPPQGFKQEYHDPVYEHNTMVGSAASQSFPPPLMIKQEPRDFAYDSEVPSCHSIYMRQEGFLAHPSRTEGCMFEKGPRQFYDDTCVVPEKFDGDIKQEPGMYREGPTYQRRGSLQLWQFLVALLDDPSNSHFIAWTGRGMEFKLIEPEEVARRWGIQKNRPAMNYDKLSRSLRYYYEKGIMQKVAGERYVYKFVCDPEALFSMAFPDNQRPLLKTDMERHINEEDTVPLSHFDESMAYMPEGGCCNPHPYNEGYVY
Another assay deals with T7, ETV3L (Homo sapiens, UniProt Q6ZN32 1-361).
T7 sequence: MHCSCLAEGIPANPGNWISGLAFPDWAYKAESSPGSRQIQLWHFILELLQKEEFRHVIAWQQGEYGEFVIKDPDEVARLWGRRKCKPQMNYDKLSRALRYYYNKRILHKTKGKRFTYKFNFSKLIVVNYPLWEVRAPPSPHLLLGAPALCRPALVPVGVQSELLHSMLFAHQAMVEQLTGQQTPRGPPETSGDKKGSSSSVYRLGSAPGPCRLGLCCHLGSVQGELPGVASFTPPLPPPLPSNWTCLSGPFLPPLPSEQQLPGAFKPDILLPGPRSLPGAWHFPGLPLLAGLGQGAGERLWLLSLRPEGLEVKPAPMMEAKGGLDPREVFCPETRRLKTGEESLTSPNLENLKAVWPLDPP
The method in brief: as §1

In the next assay the target is T8, ETS2 (Homo sapiens, UniProt P15036 1-469).
T8 sequence: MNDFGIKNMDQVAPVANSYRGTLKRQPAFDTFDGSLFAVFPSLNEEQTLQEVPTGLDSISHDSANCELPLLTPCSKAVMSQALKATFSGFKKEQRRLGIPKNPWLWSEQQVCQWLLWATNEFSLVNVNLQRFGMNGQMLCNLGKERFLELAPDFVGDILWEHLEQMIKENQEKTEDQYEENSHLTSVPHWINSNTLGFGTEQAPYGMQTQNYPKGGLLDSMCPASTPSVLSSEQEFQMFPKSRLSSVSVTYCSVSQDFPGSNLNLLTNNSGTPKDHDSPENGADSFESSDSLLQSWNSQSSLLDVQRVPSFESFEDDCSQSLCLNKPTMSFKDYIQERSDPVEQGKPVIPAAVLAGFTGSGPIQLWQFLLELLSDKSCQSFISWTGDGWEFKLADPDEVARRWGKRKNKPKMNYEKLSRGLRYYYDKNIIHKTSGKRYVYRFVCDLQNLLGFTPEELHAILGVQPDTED
A digest of the protocol: as §1

The target of the next assay is T9, ETV3 (Homo sapiens, UniProt P41162-2 1-143).
T9 sequence: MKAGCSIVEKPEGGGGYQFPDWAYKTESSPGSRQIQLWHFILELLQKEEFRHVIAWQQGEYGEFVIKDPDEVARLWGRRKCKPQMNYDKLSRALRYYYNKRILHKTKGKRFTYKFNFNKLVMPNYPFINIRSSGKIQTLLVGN
A digest of the protocol: as §1

The next assay addresses ETV6 (Homo sapiens, UniProt P41212 1-452). A digest of the protocol:
as §1

Sequence of ELF4 (Q99607 whole entry): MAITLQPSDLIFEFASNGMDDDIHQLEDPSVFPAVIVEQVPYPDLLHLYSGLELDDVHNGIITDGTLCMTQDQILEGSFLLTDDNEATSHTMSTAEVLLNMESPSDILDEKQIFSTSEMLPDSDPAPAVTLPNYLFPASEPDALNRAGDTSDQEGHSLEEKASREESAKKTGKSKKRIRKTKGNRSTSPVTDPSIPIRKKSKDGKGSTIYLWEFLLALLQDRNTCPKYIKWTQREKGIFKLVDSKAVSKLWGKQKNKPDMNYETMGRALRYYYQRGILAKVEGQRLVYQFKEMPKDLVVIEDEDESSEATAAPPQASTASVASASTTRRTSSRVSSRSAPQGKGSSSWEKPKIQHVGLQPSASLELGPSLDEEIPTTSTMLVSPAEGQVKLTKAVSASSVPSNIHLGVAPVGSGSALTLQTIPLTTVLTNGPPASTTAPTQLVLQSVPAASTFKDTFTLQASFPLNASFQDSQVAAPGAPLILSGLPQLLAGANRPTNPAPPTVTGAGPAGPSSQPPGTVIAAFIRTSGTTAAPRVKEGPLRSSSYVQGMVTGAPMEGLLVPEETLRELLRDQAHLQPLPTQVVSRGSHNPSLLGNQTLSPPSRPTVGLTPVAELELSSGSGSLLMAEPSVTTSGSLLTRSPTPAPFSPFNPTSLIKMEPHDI
Sequence of ETV6 (P41212 whole entry): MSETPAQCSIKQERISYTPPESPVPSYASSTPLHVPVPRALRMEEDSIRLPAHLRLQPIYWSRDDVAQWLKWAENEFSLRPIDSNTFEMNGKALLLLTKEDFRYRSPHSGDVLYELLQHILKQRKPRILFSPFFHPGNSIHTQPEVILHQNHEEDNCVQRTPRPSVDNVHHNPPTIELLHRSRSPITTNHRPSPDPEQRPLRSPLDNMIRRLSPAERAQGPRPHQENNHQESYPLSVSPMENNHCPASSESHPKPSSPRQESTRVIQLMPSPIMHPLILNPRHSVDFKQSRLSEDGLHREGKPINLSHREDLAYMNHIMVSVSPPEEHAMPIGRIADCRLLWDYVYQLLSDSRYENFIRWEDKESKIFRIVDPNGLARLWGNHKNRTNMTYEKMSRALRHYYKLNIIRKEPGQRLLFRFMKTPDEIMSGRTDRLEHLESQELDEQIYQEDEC
Sequence of ETV5 (P41161 whole entry): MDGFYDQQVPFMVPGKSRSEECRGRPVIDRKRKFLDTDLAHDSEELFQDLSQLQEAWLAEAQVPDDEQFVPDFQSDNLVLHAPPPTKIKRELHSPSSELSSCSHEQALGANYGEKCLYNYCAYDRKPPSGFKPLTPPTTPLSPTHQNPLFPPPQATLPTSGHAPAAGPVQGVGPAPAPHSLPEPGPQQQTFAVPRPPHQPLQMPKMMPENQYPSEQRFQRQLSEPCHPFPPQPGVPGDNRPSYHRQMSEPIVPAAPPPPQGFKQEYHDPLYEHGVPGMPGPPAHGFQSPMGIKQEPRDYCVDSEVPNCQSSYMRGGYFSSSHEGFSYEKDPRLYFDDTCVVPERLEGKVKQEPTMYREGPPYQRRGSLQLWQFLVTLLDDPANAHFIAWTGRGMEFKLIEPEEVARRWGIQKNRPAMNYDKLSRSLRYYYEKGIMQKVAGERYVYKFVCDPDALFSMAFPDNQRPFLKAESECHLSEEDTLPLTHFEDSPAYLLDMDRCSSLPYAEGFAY

With TGGTCA, the binding signal with FLI1 is 1.11 fold enrichment (6-mer frequency, TF over GST control); in the assay with ELK1, 1 fold enrichment (6-mer frequency, TF over GST control); in the assay with GABPA it was 1.17 fold enrichment (6-mer frequency, TF over GST control); with ERG, 1.06 fold enrichment (6-mer frequency, TF over GST control); in the assay with EHF, 1.01 fold enrichment (6-mer frequency, TF over GST control); with SPI1 it was 1.05 fold enrichment (6-mer frequency, TF over GST control). For the same sequence, the binding signal in the assay with SPIB is 1.07 fold enrichment (6-mer frequency, TF over GST control); in the assay with ETV5 it was 1.02 fold enrichment (6-mer frequency, TF over GST control); with SPIC it was 1.07 fold enrichment (6-mer frequency, TF over GST control); with ELF4, 1.06 fold enrichment (6-mer frequency, TF over GST control); in the assay with ETV1 it was 1.02 fold enrichment (6-mer frequency, TF over GST control); with ETV3L, 1.1 fold enrichment (6-mer frequency, TF over GST control). The binding signal was 1.13 fold enrichment (6-mer frequency, TF over GST control) with ETS2; 1.01 fold enrichment (6-mer frequency, TF over GST control) with ETV3; 1.04 fold enrichment (6-mer frequency, TF over GST control) with ETV6.

The record behind these values is publication PMC7862700, “An all-to-all approach to the identification of sequence-specific readers for epigenetic DNA modifications on cytosine”.
